About 83,000 compounds went through this panel and 20% of them were active in at least one assay; those are over-represented in the sample as a whole.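 Results are percent growth after 48 hours of single-concentration exposure. 100 means growth as in untreated cells, lower positive values show inhibition; negative values down to -100 show cell death.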 Unmarked numbers belong to inactive results. The source made the active and inactive calls. How the source made its calls: active means growth percent below 10; inactive means the rest.
How the values were obtained:
Experiment in all cases: NCI-60 one-dose screen, 48 h (100 = growth as untreated, 0 = no growth, -100 = all killed)
Settings in all cases: 10 µM unless noted
NCI-H23 lung = system: NCI-H23 lung
NCI-H226 lung = system: NCI-H226 lung
NCI-H322M lung = system: NCI-H322M lung
HOP-62 NSCLC = system: HOP-62 NSCLC
HOP-92 NSCLC = system: HOP-92 NSCLC
NCI-H522 lung = system: NCI-H522 lung
A549/ATCC NSCLC = system: A549/ATCC NSCLC
786-0 renal = system: 786-0 renal
COLO 205 colon = system: COLO 205 colon
NCI-H460 lung = system: NCI-H460 lung

Row | Structure (SMILES) | growth (NCI-H23 lung) | growth (NCI-H226 lung) | growth (NCI-H322M lung) | growth (HOP-62 NSCLC) | growth (HOP-92 NSCLC) | growth (NCI-H522 lung) | growth (A549/ATCC NSCLC) | growth (786-0 renal) | growth (COLO 205 colon) | growth (NCI-H460 lung)
1 | Cc1ccc(/C=N/NC(=O)CSc2nc3ccccc3c(=O)n2Cc2ccc(S(N)(=O)=O)cc2)cc1 | 91.5% | 84.6% | 102% | 85.7% | 109% | 42.5% | 85.9% | 99.3% | 105% | 
2 | CCCNC(=O)Oc1ccc(/C(=C(\C)c2ccccc2)c2ccc(OCCCN(C)C)cc2)cc1 | 75.6% | 102% | 81.2% | 78.3% | 68.2% | 79.6% | 70% | 58.6% | 52.8% | 
3 | Cc1ccc(-c2nc3ccccn3c2/C=C2/C(=O)Nc3cc(Cl)ccc32)cc1 | 72.4% | 94.5% | 98% | 83.7% | 110% | 68.7% | 90.6% | 92.7% | 84% | 
4 | O=S(=O)(NCCNc1nccc(-c2c(-c3cccc(F)c3)nc3sccn23)n1)c1ccccc1 | 56.1% | 34.5% | 51.5% | 60.2% | 51.5% | 43.7% | 25.2% | 47.4% | 24.2% | 
5 | C=C1C(=O)O[C@H]2[C@H]1CC/C(CNC(=O)c1cccc3ccccc13)=C\CC[C@@]1(C)O[C@@H]21 | 70.1% | 78% | 90.5% | 93.1% | -11% (active) | -46.7% (active) | 76.9% | 32.2% | 28.5% | 
6 | CC(=O)[C@@H]1CC[C@]2(C(N)=O)CC[C@]3(C)[C@H](CC[C@@H]4[C@@]5(C)CCCNC(C)(C)[C@@H]5CC[C@]43C)[C@@H]12 | 93.7% | 99.6% | 96.3% | 98.3% | 81.7% | 107% | 83.3% | 88.9% | 86.6% | 
7 | CCOC(=O)Oc1c(OC)cc(C(=O)c2ccc(OC)c(O)c2OC)cc1OC | 37.8% | 54.9% | 46.1% | 24% | 48.3% | 24% | 25.7% | 21.2% | 89.6% | 
8 | COc1ccc(C(=O)C2C(C#N)C(C#N)C3C=Cc4ccccc4N32)cc1 (configuration not stated) | 37.9% | 77.6% | 53.5% | 30.1% | 84.1% | 0.174% (active) | 29.9% |  | -5.52% (active) | 
9 | O=C1c2ccc3c4c(ccc(c24)C(=O)N1CCCNCc1ccccc1)C(=O)N(CCCNCc1ccccc1)C3=O | -72.9% (active) | -54.1% (active) | -37.8% (active) | -38.5% (active) | -12.5% (active) | -91.2% (active) | -91.1% (active) | -46.3% (active) | -43.3% (active) | 
10 | N#Cc1c(-c2ccccc2)nc2c(c(-c3ccccc3)nn2-c2ccccc2)c1-c1ccc(O)cc1 | 44.1% | 54% | 66.9% | 25.3% | 50.1% | 0.943% (active) | 41.4% | 3.44% (active) | 41.9% | 
11 | Oc1c(Cl)cc(Cl)c(Cl)c1CNCCNCc1c(O)c(Cl)cc(Cl)c1Cl | 24.7% | 56.2% |  | 25% | 27.8% | 14.9% | 13.4% |  | 13.3% | 13%
12 | CCCCOc1ccc(/C(C)=N/Nc2cc(C)nc3ccc(Br)cc23)cc1 | 90.7% |  | 103% | 88.7% | 78.4% | 96.9% | 92.5% | 95.1% | 26.5% | 14.2%
13 | O=[N+]([O-])c1ccc(N=Nc2cc(S(=O)(=O)O)c3cccc(S(=O)(=O)O)c3c2O)cc1 | 103% | 105% |  | 107% | 87.8% | 110% | 114% | 114% | 127% | 116%
14 | N#C/C(=C\c1c(-c2ccccc2)[nH]c2ccccc12)C(=O)c1ccc(Cl)cc1 | 36.9% | 69% |  | 41.4% | 55.2% | 35.3% | 48.8% | 44.6% | 41.6% | 18.2%
15 | CN(C)CCC(=O)c1ccc([N+](=O)[O-])cc1 | 109% | 94.8% |  | 98.6% | 89.2% | -23% (active) | 109% |  | 107% | 107%

— PubChem BioAssay (NCI)
